# Values without a mark were called inactive. Activity calls are given as the source filed them. The call rests on the fitted dose curve; in most records, active means well fitted inhibition curve with a large enough effect; inconclusive means small, poorly fitted or top-dose-only effect; inactive means flat fitted curve, though single readings scatter.
# Target: DNA dC->dU-editing enzyme APOBEC-3G (Homo sapiens) (UniProt Q9HC16)
# Assay: qHTS for inhibitors of Vif-A3G interactions: Validation (AID 588379); further: 0% is about no effect
# Details: Vif-A3G protein interaction assay; series mostly up to 46.1 µM; activity change, negative = inhibition: at the top concentration
# Excerpt: The recent discovery and characterization of host restriction factors, which provide a potent defense to invading retroviruses, has provided new targets for antiviral drug development. APOBEC3G (A3G) and APOBEC3F (A3F) are potent cytidine deaminases that block HIV-1 replication; HIV-1 expresses the Vif protein, which counteracts A3G and A3F by binding to them and inducing their proteasomal degradation.
# The Vif-A3G and Vif-A3F interactions provide two potential targets for development of small molecules which can interfere with the ability of Vif to degrade A3G or A3F. […] To identify inhibitors that can interfere with Vif mediated degradation of A3G and A3F, we have developed Hela cell lines that stably express A3G or A3F tagged with eYFP at the C-terminal end (A3G-eYFP or A3F-eYFP, respectively) and Vif. In the absence of an inhibitor, Vif induces degradation of A3G-eYFP and A3F-eYFP, and the cells are not fluorescent. In the presence of an inhibitor, it is expected that Vif will be unable to degrade A3G-eYFP and/or A3F-eYFP, resulting in an increase in yellow fluorescence. In this assays Vif A3G was screened against the Molecular Library Small Molecile Repository (MLSMR).
# NIH Chemical Genomics Center [NCGC]
# NIH Molecular Libraries Probe Centers Network [MLPCN]
# Assay Submitter (PI): Vinay Pathak, National Cancer Institute
# 5 uL of 700 cells/well of A3G-YFP cells are dispensed into black, clear bottom plates. The plates are incubated overnight at 37 deg C. 23 nL of compounds are added by pintool. The plates are incubated overnight at 37 deg C and then read on the TTP Acumen (Ex 488/ Em 500-530).
# Chain of DNA dC->dU-editing enzyme APOBEC-3G (Homo sapiens) (Q9HC16 whole entry, looked up): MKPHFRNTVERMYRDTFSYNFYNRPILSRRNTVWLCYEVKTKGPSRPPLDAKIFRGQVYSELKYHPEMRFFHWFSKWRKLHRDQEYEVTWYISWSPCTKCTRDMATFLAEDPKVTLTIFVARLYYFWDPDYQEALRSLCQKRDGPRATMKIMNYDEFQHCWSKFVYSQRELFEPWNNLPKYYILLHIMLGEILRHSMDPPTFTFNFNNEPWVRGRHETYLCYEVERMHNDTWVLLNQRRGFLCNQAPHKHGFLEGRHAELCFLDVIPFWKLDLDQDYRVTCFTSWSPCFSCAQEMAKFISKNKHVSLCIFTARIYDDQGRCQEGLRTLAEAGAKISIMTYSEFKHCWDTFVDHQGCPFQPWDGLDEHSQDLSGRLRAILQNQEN
SMILES,outcome,"activity change, negative = inhibition"
CC(C)NC[C@@H](O)COc1cccc2ccccc12,inactive,–
CN=C(NC#N)NCCSCc1csc(N=C(N)N)n1,–,-0.335%
COc1cccc2c1C(=O)c1c(O)c3c(c(O)c1C2=O)C[C@@](O)(C(C)=O)C[C@@H]3O[C@H]1C[C@H](N)[C@H](O)[C@H](C)O1,–,-11.6%
CC(C)(CO)[C@@H](O)C(=O)NCCCO,–,1.69%
CNCC[C@@H](Oc1ccccc1C)c1ccccc1,–,-5.6%
CN=C(NC#N)Nc1ccc(C2=NNC(=O)CC2C)cc1 (stereo not drawn),–,-0.416%
CC[N+](CC)(CCNC(=O)C(=O)NCC[N+](CC)(CC)Cc1ccccc1Cl)Cc1ccccc1Cl,–,-1.8%
COc1cc(-c2ccc(=O)[nH]n2)ccc1OC(F)F,–,0.201%
CC(C)(Oc1ccc(Cl)cc1)C(=O)O,–,1.14%
CCN1CCC[C@H]1CNC(=O)c1c(OC)ccc(Br)c1OC,–,-16.7%
COc1c(C)c2c(c(O)c1C/C=C(\C)CCC(=O)O)C(=O)OC2,inactive,–
Nc1nc2ncc(CNc3ccc(C(=O)N[C@@H](CCC(=O)O)C(=O)O)cc3)nc2c(=O)[nH]1,–,4.44%
C[C@@H]1CN(CCCn2c3ccccc3c3ccccc32)C[C@H](C)N1,–,-10.3%

# — PubChem BioAssay (NCATS)
